An excerpt weighted towards active compounds, which were near 1.5% of everything screened.
TLR4 MyD88 comp – inhibitors of TLR4-MyD88 association in cells, primary screen, cell-based, HeLa CL3-4, BLA complementation, FRET ratio; AID 861, 2007; 200,000 compounds, 0.18% hits; Toll-like receptor 4 (Homo sapiens) + Myeloid differentiation primary response protein …; inhibition, % at 8.4 µM; HeLa CL3-4 TLR4/MyD88 BLA complementation; in the data active = inhibition above about 25%;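 also: 0% = vehicle and 100% = reference inhibitor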
ABHD5-PLIN5 inh – ABHD5-PLIN5 interaction inhibitors, primary screen, cell lysate, split luciferase complementation, luminescence. Perilipin-5 (Homo sapiens) + 1-acylglycerol-3-phosphate O-acyltransferase ABHD5 (Homo …. Split G. princeps luciferase complementation, 4 h. inhibition, % at 4 µM. 360,000 compounds, 0.78% hits;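 active = inhibition above the mean inhibition across every tested compound plus 3 SD, cut at about 22% in these data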;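 also: 0% = DMSO only wells and the 100% control is not disclosed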
Target sequence (Q00G26 whole entry, looked up): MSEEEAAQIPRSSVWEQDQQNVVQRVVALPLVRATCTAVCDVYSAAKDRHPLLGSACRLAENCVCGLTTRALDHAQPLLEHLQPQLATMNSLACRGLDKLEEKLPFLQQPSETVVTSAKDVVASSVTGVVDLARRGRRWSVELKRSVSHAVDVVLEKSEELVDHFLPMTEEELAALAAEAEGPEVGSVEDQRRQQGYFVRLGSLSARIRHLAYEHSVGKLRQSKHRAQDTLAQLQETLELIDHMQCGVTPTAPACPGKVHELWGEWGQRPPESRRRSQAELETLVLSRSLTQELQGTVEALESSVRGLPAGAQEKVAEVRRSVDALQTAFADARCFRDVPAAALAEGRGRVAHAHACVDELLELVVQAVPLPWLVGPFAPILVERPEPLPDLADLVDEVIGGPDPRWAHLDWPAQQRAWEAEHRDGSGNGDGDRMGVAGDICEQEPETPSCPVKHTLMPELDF
Target sequence (Q8WTS1 whole entry, looked up): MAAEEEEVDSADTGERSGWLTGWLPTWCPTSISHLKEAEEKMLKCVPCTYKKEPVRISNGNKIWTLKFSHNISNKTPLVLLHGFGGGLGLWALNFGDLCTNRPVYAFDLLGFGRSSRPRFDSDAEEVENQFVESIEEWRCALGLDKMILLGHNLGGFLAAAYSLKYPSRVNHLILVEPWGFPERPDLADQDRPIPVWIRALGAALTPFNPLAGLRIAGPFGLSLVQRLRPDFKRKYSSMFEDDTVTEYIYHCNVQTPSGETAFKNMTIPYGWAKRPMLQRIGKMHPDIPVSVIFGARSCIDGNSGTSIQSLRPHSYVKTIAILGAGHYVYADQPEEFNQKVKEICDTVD
TLR9-MyD88 inh – inhibitors of TLR9-MyD88 association in cells, primary screen, cell-based, CHO, BLA complementation, fluorescence; CCF4 FRET ratio; inhibition, % at 4.98 µM; 340,000 compounds, 0.21% hits; AID 504734, 2011;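 active = inhibition above the mean over all tested compounds plus 3 SD, cut at about 21% in these data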;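 also: 0% = DMSO only wells and 100% = clavulanate BLA inhibitor control wells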
B2AR ag – beta2AR agonists driving receptor internalization, primary screen, cell-based, FAP fluorogen, flow cytometry. Am2.2-beta2AR cells. response, % (test concentration not listed). 340,000 compounds, 0.43% hits;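 active = response above a set limit, near 3 SD of response in nonfluorescent compounds, cut at about 42% in these data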
NTR1 ag – agonists of human NTR1, primary screen, imaging, U2OS cells, beta-arrestin-GFP, high content; Neurotensin receptor type 1 (Homo sapiens), P30989; NTR1-U2OS beta-arrestin-GFP spot imaging, agonist mode; activation, % at 20 µM; 330,000 compounds, 0.17% hits;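 active = activation at or above 40% of the spot to cytoplasm intensity ratio, with at least 20 cells analyzed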;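 also: 0% = DMSO without peptide and 100% = 100 nM NTR1 peptide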
NOD2 RIPK2 PPI – NOD2-RIPK2 binding disruptors in cells, primary screen, fluorescence, CHO cells, BLA complementation. CCF4 ratio. AID 624267, 2012. inhibition, % at 4.98 µM. 360,000 compounds, 0.38% hits; in the data active = inhibition above about 21%;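 also: 0% = vehicle only and 100% = reference blocker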
Beta2AR ag CP1 – beta2AR agonists via receptor internalization, confirmation, cell-based, FAP fluorogen, flow cytometry, single point, cherry pick 1; shares compounds with B2AR ag; Am2.2-beta2AR cells, FAP surface receptor; stronger effect = lower value; percent response (surface receptor), % at 10 µM; 1,100 compounds, 25% hits;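 active = surface receptor percent response at or below 58%, roughly 3 SD from nonfluorescent compounds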
FAP fluor counter – fluorescence artifact in beta-2AR agonist FAP counterscreen. shares compounds with B2AR ag. Am2.2 cells, FAP fluorogen flow cytometry; stronger effect = lower value. calls only at 10 µM. 1,100 tested, under 10 active;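 active = percent response below a set limit in fluorescence channel 1 and below 50% in channel 8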
Starred values were filed as active, the others as inactive; i = inactive; . = no result given.

SMILES | TLR4 MyD88 comp | ABHD5-PLIN5 inh | TLR9-MyD88 inh | B2AR ag | NTR1 ag | NOD2 RIPK2 PPI | Beta2AR ag CP1 | FAP fluor counter
CC(=O)Nc1ccc(S(=O)(=O)N2CCC(Oc3ccc(-n4cnnn4)cc3)CC2)cc1 | . | 1 | -2 | 88* | 0 | -2 | 12* | i
CN(C(=O)c1ccc(NC(=O)Cc2cccc(NC(=O)C3CCN(C(=O)C4CCCCC4)CC3)c2)cc1)C1CCCC1 | . | 7 | -13 | 54* | -1 | -4 | 92 | i
CC(N)c1csc(Nc2cc(Oc3ccccc3)ncn2)n1 (centres undefined) | . | -6 | . | . | . | 16 | . | .
O=C(CCn1c(=O)oc2ccc(Cl)cc21)NCCCN1CCOCC1 | . | -4 | -16 | 50* | 0 | -6 | 99 | i
CC(=NO)c1ccc2c(c1)Cc1cc([N+](=O)[O-])ccc1-2 | . | -6 | -2 | 11 | . | -4 | . | .
Nc1nonc1C(=O)NCCNS(=O)(=O)c1ccc(F)cc1 | -1 | -8 | 1 | 65* | 1 | -2 | 69 | i
CCOC(=O)N1CCN(c2ncnc3c2[nH]c2ccc(OC)cc23)CC1 | 18 | 6 | 2 | 90* | 1 | -8 | 124 | i
C=CCn1c(SCC(=O)Nc2ccc(-c3nc4ccc(C)cc4s3)cc2)nnc1-c1ccncc1 | -5 | 7 | 10 | 58* | 6 | 1 | 104 | i
N#C/C(=C/c1ccc(N2CCCCC2)o1)C(=O)Nc1ccc(Cl)cc1 | 11 | 9 | 5 | -598 | -3 | -8 | . | .
CCOc1ccccc1C(=O)NCC(=O)OCc1csc(CC(=O)Nc2ccc(C)cc2)n1 | . | -7 | 8 | 85* | 10 | -10 | 12* | i
COc1cc2nc(N3CCNCC3)nc(N)c2cc1OC | 12 | 6 | -5 | 61* | 7 | -8 | 51* | i
Cc1nc(C)c(-c2csc(Nc3ccc(S(N)(=O)=O)cc3)n2)s1 | . | 2 | -10 | 19 | 0 | -7 | . | .
O=C(Nc1ccccc1)c1cc(C2CCCCN2C(=O)c2cccs2)on1 (centres undefined) | . | 2 | . | . | . | -11 | . | .
O=C(CCS(=O)(=O)c1ccccc1)N(CCCN1CCOCC1)c1nc2c(F)cccc2s1 | . | -1 | 4 | 111* | 15 | 9 | 82 | i
COc1ccccc1N(C(=O)CCl)c1cn(C(C)=O)c2ccccc12 | . | 7 | -2 | 29 | 6 | -8 | . | .
O=C(NC1CCCCCC1)c1c2c(nc3ccccc13)CCN(Cc1ccccc1)C2 | -24 | 5 | 1 | 5 | -1 | 1 | . | .
Cc1cccc(C)c1NC(=O)C(c1ccnc2ccccc12)n1c(=O)c(-c2ccccc2)nc2ccccc21 (centres undefined) | . | 2 | . | . | . | -5 | . | .
COc1ccc(OC)c(NC(=O)COc2ccc(Br)cc2)c1 | . | 3 | -6 | 68* | 2 | -6 | 105 | i
CCc1ccc(OCC(=O)N/N=C(\C)c2ccccc2OC(F)F)cc1 | -10 | -4 | -16 | 4 | 4 | -2 | . | .
CC(C)NC[C@H](O)c1ccc(O)c(O)c1 | . | 5 | -6 | . | 8 | -17 | . | .

Assay outcomes deposited in PubChem by several laboratories.
